Molecules are shown by their SMILES. Inconclusive results are not listed. Where a call stands in place of a potency, no number is given. The source made the active and inactive calls. The call rests on the fitted dose curve; in most records, active means well fitted cell-killing curve with a large enough effect; inconclusive means small, poorly fitted or top-dose-only effect; inactive means flat fitted curve, though single readings scatter.

A short description of this experiment: Cellular viability qHTS for adrenocortical cancer (ACC) cell line NCI-H295R (AID 1963990). Further: nearly all actives have a fitted effect of over 60% in size. The note with it: CellTiter-Glo ATP luminescence, 48 h; series mostly up to 46.1 µM. The method, boiled down:
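Viability of NCI-H295R after 48 h of treatment (final up to 46 uM) measured through cellular ATP luminescence.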
(In general: Quantitative high-throughput screening tests each substance at several concentrations.)
Take `C[C@]12CC[C@@H]3[C@@H](CCC4=CC(=O)CC[C@@H]43)[C@@H]1CC[C@@H]2OC(=O)CCc1ccccc1`: the Potency entry was “inactive”.

As to `Cc1ccccc1-n1c(Cn2cnc3c(N)ncnc32)nc2cccc(C)c2c1=O`, the Potency entry was “inactive”.

Consider `CN(C)CCN(C)CCc1ccc(Cl)c(Cl)c1`, for which the Potency result was “inactive”.

Consider `CSCC[C@@H](NC(=O)[C@@H](Cc1ccccc1)NC(=O)CNC(=O)CNC(=O)[C@@H](N)Cc1ccc(O)cc1)C(=O)O`, for which the Potency result was “inactive”.

In the case of `CCOC(=O)c1c(C(C#N)=CN)c2ccc(Cl)c(Cl)c2n1C`, the Potency entry is “inactive”.

In the case of `CCN1C[C@]2(OC(=O)c3ccccc3NC(C)=O)CC[C@H](OC)[C@@]34[C@H]5CC6[C@@H](OC)C[C@](O)(C(C[C@@H]23)[C@@H]14)[C@@]5(O)[C@@H]6OC`, the Potency entry is “inactive”.

The values are drawn from PubChem BioAssay (NCATS).
